A short description of experiment [1]: differential killing of epithelial or mesenchymal cells, primary screen, imaging, PC-3E GFP, TEM4-18 mCherry, co-culture (AID 1345086;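 active = compounds killing one labelled cell type while sparing the other, by normalised counts and ratio limits, not self-fluorescent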;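 for all read-outs here: cells exposed to compound for 72 h before imaging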;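 for red/green cell ratio (normalised): normalised mesenchymal count divided by normalised epithelial count so high means epithelial killing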). Conditions: imaging cell counts, at 1 µM; for red/green cell ratio (normalised): actives lie on both sides, counts scaled to control wells, 1 = unselective.
The target in experiment [2] is NAD(+) hydrolase SARM1 (Homo sapiens) (UniProt Q6SZW1). Description: SARM1 TIR NADase inhibitors, cell lysate, NAD-Glo luminescence (AID 1508614;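 active = compound whose remaining NAD level is above about 45 nM, limit read from the data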;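 note: higher remaining NAD means stronger inhibition of SARM1 NADase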). Conditions: SAM-TIR HEK293T lysate NADase, at 1 µM, stronger effect = higher value.
Experiment [3] is described as follows: growth inhibition of DIPG glioma cells, dose response, cell-based, SU-DIPG-XVII, MIPE5.0, CellTiter-Glo, qHTS (AID 1347060). The following applies: SU-DIPG-XVII viability, CellTiter-Glo ATP luminescence. (In ATP-based viability assays light output follows the ATP content of the culture.)
The nature of experiment [4]: growth inhibition of DIPG glioma cells, dose response, cell-based, JHH-DIPG-1, MIPE4.0, CellTiter-Glo, qHTS (AID 1347062; cut-off not given, nearly all actives have AC50 up to about 27 µM). The following applies: JHH-DIPG-1 viability, CellTiter-Glo ATP luminescence.
A short description of experiment [5]: growth inhibition of DIPG glioma cells, dose response, cell-based, SU-DIPG-IV, MIPE4.0, CellTiter-Glo, qHTS (AID 1347063; cut-off not given, nearly all actives have AC50 up to about 30 µM;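 note: compound exposure lasted 48 hours before the viability readout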). The following applies: SU-DIPG-IV viability, CellTiter-Glo ATP luminescence.
A short description of experiment [6]: growth inhibition of DIPG glioma cells, dose response, cell-based, SU-DIPG-XIII, MIPE5.0, CellTiter-Glo, qHTS (AID 1347064; cut-off not given, nearly all actives have AC50 up to about 23 µM). The following applies: SU-DIPG-XIII viability, CellTiter-Glo ATP luminescence.
Experiment [7] is described as follows: viability loss in pontine glioma line – cell-based, SU-DIPG-XXV, MIPE5.0, CellTiter-Glo, qHTS, dose response (AID 1347065).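 Note: cells exposed to compound for 48 hours before ATP readout.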 The following applies: CellTiter-Glo ATP luminescence.
The nature of experiment [8]: SU-DIPG-VI glioma cell viability, MIPE4.0 library, CellTiter-Glo luminescence, qHTS (AID 1347066; cut-off not given, nearly all actives have AC50 up to about 30 µM;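 note: cells exposed to compound for 48 hours before readout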). The following applies: CellTiter-Glo ATP luminescence.
Experiment [9] is described as follows: JHH-DIPG-1 glioma cell viability, MIPE5.0 library, CellTiter-Glo luminescence, qHTS (AID 1347067).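 Note: cells exposed to compound for 48 hours before readout.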 The following applies: JHH-DIPG-1 glioma viability, CellTiter-Glo ATP luminescence.
A short description of experiment [10]: SU-DIPG-XXV glioma cell viability, MIPE5.0 library, qHTS (AID 1347068; cut-off not given, nearly all actives have IC50 up to about 30 µM).
In experiment [11] the test system is Neuropilin-2 / VEGF-C interaction (human). In words: inhibitors of NRP2–VEGF-C binding, biochemical, microplate binding format, z-score (AID 743281; call rule not given here). The following applies: microplate NRP2/VEGF-C binding assay; stronger effect = lower value.
Experiment [12] in a line: growth inhibition of DIPG glioma cells, dose response, cell-based, SU-DIPG-XIII, MIPE4.0, CellTiter-Glo, qHTS (AID 1347061; cut-off not given, nearly all actives have AC50 up to about 37 µM;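 note: cells exposed to compound for 48 hours before readout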). The following applies: SU-DIPG-XIII viability, CellTiter-Glo ATP luminescence.
[13] abbreviates: measured here: epithelial PC-3E GFP cell survival.
[14] abbreviates: measured here: mesenchymal TEM4-18 mCherry cell survival.

Inconclusive results are not listed. Active and inactive are the calls of the source. Unless noted, no cut-off is given here; in the data, nearly all actives have AC50 up to about 26 µM.

Sequence of NAD(+) hydrolase SARM1 (Homo sapiens) (Q6SZW1 whole entry, looked up): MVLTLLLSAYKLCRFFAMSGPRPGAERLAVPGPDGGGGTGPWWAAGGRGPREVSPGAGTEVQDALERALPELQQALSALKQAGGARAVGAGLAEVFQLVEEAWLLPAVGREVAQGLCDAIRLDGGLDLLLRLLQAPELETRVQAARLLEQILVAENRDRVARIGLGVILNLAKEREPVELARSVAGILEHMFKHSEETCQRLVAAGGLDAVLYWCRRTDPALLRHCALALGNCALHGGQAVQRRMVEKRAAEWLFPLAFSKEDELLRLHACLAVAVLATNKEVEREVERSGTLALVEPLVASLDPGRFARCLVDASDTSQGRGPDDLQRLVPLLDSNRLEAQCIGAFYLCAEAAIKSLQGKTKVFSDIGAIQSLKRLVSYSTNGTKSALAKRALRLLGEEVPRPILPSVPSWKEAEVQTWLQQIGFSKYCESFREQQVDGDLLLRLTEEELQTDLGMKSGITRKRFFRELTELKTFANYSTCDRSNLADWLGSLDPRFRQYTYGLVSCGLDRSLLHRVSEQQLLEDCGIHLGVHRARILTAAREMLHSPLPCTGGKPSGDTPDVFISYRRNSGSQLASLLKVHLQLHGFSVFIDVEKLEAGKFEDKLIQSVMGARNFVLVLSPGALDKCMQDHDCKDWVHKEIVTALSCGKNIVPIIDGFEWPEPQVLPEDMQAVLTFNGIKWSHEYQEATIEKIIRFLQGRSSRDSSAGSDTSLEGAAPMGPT

In the case of `C/C(=C\C(=O)OCCCCCCCCC(=O)O)C[C@@H]1OC[C@H](C[C@@H]2O[C@H]2[C@@H](C)[C@H](C)O)[C@@H](O)[C@H]1O`, the red/green cell ratio (normalised) in experiment [1] was 1 (inactive). In addition, the normalised cell number in experiment [1] (setting [13]) and in experiment [1] (setting [14]) was 1.08 each time. Further, the remaining NAD in experiment [2] is 10 nM (inactive).

Regarding `CC[C@H]1OC(=O)[C@H](C)[C@@H](O[C@H]2C[C@@](C)(OC)[C@@H](O)[C@H](C)O2)[C@H](C)[C@@H](O[C@@H]2O[C@H](C)C[C@H](N(C)C)[C@H]2O)[C@](C)(O)C[C@@H](C)CN(C)[C@H](C)[C@@H](O)[C@]1(C)O`, the red/green cell ratio (normalised) in experiment [1] was 1.25 (inactive). Further, the results for the normalised cell number in [1] (setting [13]) and in experiment [1] (setting [14]) were 1.02 and 1.27, respectively. Also, the outcome in [3], in experiment [4], in experiment [5], in [6], in experiment [7] and in experiment [8] was inactive. The molecule was classed as inactive in experiment [9] and in experiment [10]. Moreover, the remaining NAD in experiment [2] is 10 nM (inactive).

On to `Cc1c(C(=O)NN2CCCCC2)nn(-c2ccc(Cl)cc2Cl)c1-c1ccc(I)cc1`, for which the z-score in experiment [11] was 0.177 (inactive).

With `CN1CC(=O)N2[C@H](c3ccc4c(c3)OCO4)c3[nH]c4ccccc4c3C[C@@H]2C1=O`, in experiment [11], the z-score is 1.08 (inactive). In [1], the red/green cell ratio (normalised) was 1 (inactive). Further, the normalised cell number stood at 1.08 in [1] (setting [13]) and 1.07 in experiment [1] (setting [14]). Besides, the outcome in [3], in [12], in experiment [4], in experiment [5], in [6] and in experiment [7] was inactive. The molecule was called inactive in [8], in experiment [9] and in [10]. The remaining NAD in experiment [2] is 10 nM (inactive).

Turning to `COc1ccc(C[C@H](C)NC[C@@H](O)c2ccc(O)c(NC=O)c2)cc1`, in [11], the z-score is -0.584 (inactive).

For the molecule `Cc1cnc(C(=O)NCCc2ccc(S(=O)(=O)NC(=O)NC3CCCCC3)cc2)cn1`, the red/green cell ratio (normalised) in [1] was 1.07 (inactive). The normalised cell number in experiment [1] (setting [13]) turned out to be 0.87; in experiment [1] (setting [14]), 0.93. The call in experiment [4], in [6], in experiment [7], in experiment [8], in experiment [9] and in [10] was inactive. For the same molecule, the remaining NAD in experiment [2] was 10 nM (inactive).

In the case of `CC(C)NCC(O)c1ccc(NS(C)(=O)=O)cc1` (centres undefined), the z-score in [11] was -0.291 (inactive). For the same molecule, in experiment [1], the red/green cell ratio (normalised) was 0.8 (inactive). For the same molecule, the normalised cell number in [1] (setting [13]) amounted to 1.21; in experiment [1] (setting [14]) it was 0.97. In addition, the outcome in [3], in [4], in [5], in experiment [6], in experiment [7] and in [8] was inactive. Besides, the molecule was classed as inactive in experiment [9] and in experiment [10]. Further, the remaining NAD in [2] was 10 nM (inactive).

Turning to `CN(C)CCCC1(c2ccc(F)cc2)OCc2cc(C#N)ccc21` (centres undefined), in experiment [11], the z-score was 0.0126 (inactive). The red/green cell ratio (normalised) in experiment [1] is 1.17 (inactive). The figures for the normalised cell number in experiment [1] (setting [13]) and in experiment [1] (setting [14]) were 1.12 and 1.31, respectively. Besides, the call in experiment [5] and in [8] was inactive. The remaining NAD in [2] is 10 nM (inactive).

On to `CCOC(=O)c1ccc(OC(=O)CCCCCN=C(N)N)cc1`, for which the z-score in experiment [11] is -0.315 (inactive). The result in experiment [3], in experiment [12], in experiment [4], in experiment [5], in experiment [6] and in experiment [8] was inactive. Further, the call in experiment [9] and in [10] was inactive.

As to `CC(CCCCC(=O)Nc1ccc(C(F)(F)F)cc1)NCCc1cnc[nH]1` (centres undefined), in experiment [11], the z-score is -0.258 (inactive).

In the case of `CCN(CC)CC#CCOC(=O)C(O)(c1ccccc1)C1CCCCC1` (centres undefined), the red/green cell ratio (normalised) in experiment [1] was 1.02 (inactive). Besides, the normalised cell number in experiment [1] (setting [13]) is 1.13; in experiment [1] (setting [14]), 1.14. In addition, the molecule was classed as inactive in experiment [12], in experiment [4], in experiment [5] and in experiment [8]. The remaining NAD in experiment [2] is 10 nM (inactive).

For the molecule `CC(C)C[C@H](NC(=O)[C@@H](O)[C@H](N)Cc1ccccc1)C(=O)O`, the z-score in [11] was 0.0206 (inactive). The call in experiment [3], in [4], in [6], in [9] and in [10] was inactive. Also, the AC50 – broadly, the concentration at which the activity in the assay is half-maximal – was 18.7 µM (active) in [5] and 20.9 µM (active) in experiment [8].

Regarding `O=C1CN2Cc3c(ccc(Cl)c3Cl)N=C2N1`, the molecule was called inactive in experiment [11], in [3], in [12], in [4], in experiment [6] and in experiment [7]. Besides, the outcome in experiment [9] and in experiment [10] was inactive. Moreover, the red/green cell ratio (normalised) in [1] is 0.92 (inactive). Further, the normalised cell number in experiment [1] (setting [13]) amounted to 0.86; in [1] (setting [14]) it was 0.79. For the same molecule, the remaining NAD in experiment [2] is 10 nM (inactive).

Consider `CSc1nc2cc(Oc3cccc(Cl)c3Cl)c(Cl)cc2[nH]1`, for which the z-score in experiment [11] is 0.432 (inactive). For the same molecule, the red/green cell ratio (normalised) in experiment [1] is 0.82 (inactive). Moreover, the normalised cell number in experiment [1] (setting [13]) came to 1.26; in [1] (setting [14]) it was 1.03.

As to `Cc1cccc(CCN2CCC(C(=O)c3ccc(NS(C)(=O)=O)cc3)CC2)n1`, the z-score in experiment [11] was -0.668 (inactive).

`CN(C)CCOc1ccc(/C(=C(/CCCl)c2ccccc2)c2ccccc2)cc1`: the z-score in [11] was -0.537 (inactive). In addition, the red/green cell ratio (normalised) in experiment [1] was 0.97 (inactive). Besides, the results for the normalised cell number in experiment [1] (setting [13]) and in experiment [1] (setting [14]) were 1.07 and 1.04, respectively. In addition, the molecule was called inactive in experiment [12], in experiment [4] and in experiment [8]. Further, in [7], the AC50 was 20.9 µM (active). In experiment [2], the remaining NAD was 10 nM (inactive).

For the origin of these results see PubChem BioAssay.
